# Source: PubChem BioAssay (Tox21)
# Where “and” joins values, the source holds several entries; their conditions need not be identical. Identical values can stand only once. Results filed as inconclusive are left out. Where a call stands in place of a potency, no number is given. More than one record can exist for a structure, and the calls need not agree. Calls of active or inactive are those of the source. Unless noted, the call rests on the fitted dose curve; in most records, active means well fitted curve in the direction sought with a large enough effect in the repeat runs; inconclusive means weak or mixed curves; inactive means no such curve, though single readings can be large; an effect the other way counts as inactive or inconclusive.
# Columns and labels:
# [1] = qHTS assay to test for compound auto fluorescence at 535 nm (green) in HEK293 cells (AID 720680)
# [2] = qHTS assay to test for compound auto fluorescence at 535 nm (green) in HEK293 cell free culture (AID 720682)
# In short: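 Each library compound, or DMSO control, is added by pintool to medium alone, comprising DMEM and 10% FBS. Emission at 535 nm following 485 nm excitation is quantified against fluorescein.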
# [3] = qHTS assay to test for compound auto fluorescence at 590 nm (red) in HEK293 cell free culture (AID 720683)
# In short: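 Tox21 10K library compounds were pinned into cell-free DMEM with 10% FBS and fluorescence was read at excitation 540 nm. Activity is expressed as Rose Bengal sodium equivalency.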
# [4] = qHTS assay to test for compound auto fluorescence at 590 nm (red) in HepG2 cell free culture (AID 720684)
# In short: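 Red fluorescence (540 nm excitation, 590 nm emission) was measured after compound transfer into cell-free MEM supplemented with 10% FBS. Values are equivalencies against Rose Bengal sodium.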
# [5] = qHTS assay to test for compound auto fluorescence at 535 nm (green) in HepG2 cell free culture (AID 720686)
# [6] = qHTS assay to test for compound auto fluorescence at 460 nm (blue) in HepG2 cells (AID 720687)
# In short: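 Cells (2,000/well in MEM with 10% FBS) attached overnight at 37 C, then were exposed to compound or DMSO for 1 hr at 37 C, 5% CO2. Fluorescence read at Ex/Em 405/460 nm, expressed as triamterene-equivalent signal.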
# [7] = qHTS assay to identify small molecule antagonists of the glucocorticoid receptor (GR) signaling pathway - cell viability counter screen (AID 720693); further: nearly all actives have a fitted effect of over 55% in size
# [8] = qHTS assay for identifying genotoxic compounds that show differential cytotoxicity against isogenic chicken DT40 cell lines with known DNA damage response pathways - wild type cell line (AID 743012); further: nearly all actives have a fitted effect of over 60% in size; further: potency means the concentration at half of the fitted maximal effect
# In short: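 Cells (DT40 wild type, 300/well) are treated with DMSO-dissolved compounds after a ~0.5 h pre-incubation and kept 40 h at 37 C/5% CO2. Viability is then measured by CellTiter-Glo luminescence following 30 min at room temperature.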
# [9] = qHTS assay for identifying genotoxic compounds that show differential cytotoxicity against isogenic chicken DT40 cell lines with known DNA damage response pathways - Rev3 mutant cell line (AID 743014); further: nearly all actives have a fitted effect of over 55% in size; further: potency means the concentration at half of the fitted maximal effect
# [10] = qHTS assay for identifying genotoxic compounds that show differential cytotoxicity against isogenic chicken DT40 cell lines with known DNA damage response pathways - Rad54/Ku70 mutant cell line (AID 743015); further: nearly all actives have a fitted effect of over 60% in size; further: potency means the concentration at half of the fitted maximal effect
# [11] = qHTS assay to identify small molecule antagonists of the androgen receptor (AR) signaling pathway - cell viability counter screen (AID 743033; further: nearly all actives have a fitted effect of over 45% in size; further: potency means the concentration at half of the fitted maximal effect)
# [12] = qHTS assay to identify small molecule antagonists of the androgen receptor (AR) signaling pathway using the MDA cell line - cell viability counter screen (AID 743041; further: nearly all actives have a fitted effect of over 45% in size)
# In short: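 MDA-kb2 AR-luc human breast carcinoma cells (MMTV-luciferase, AR/GR responsive) were treated with compounds plus R1881 agonist for 16 h at 37 °C. Viability was read as CellTiter-Fluor fluorescence in the same wells as the reporter assay.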
# [13] = qHTS assay to identify small molecule antagonists of the thyroid receptor (TR) signaling pathway - cell viability counter screen (AID 743064); further: nearly all actives have a fitted effect of over 50% in size; further: potency means the concentration at half of the fitted maximal effect
# In short: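 CellTiter-Fluor readout, 30 min at 37 °C/5% CO2, following 23.5 h incubation of GH3.TRE-Luc cells with test compound and 1 nM T3 (final).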
# [14] = qHTS assay to test for compound auto fluorescence at 460 nm (blue) in HEK293 cell free culture (AID 720681)
# In short: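 Test compounds were pinned into cell-free culture medium (DMEM with 10% FBS) and fluorescence was read directly at Ex/Em 405/460 nm. Signals were expressed as fluorescence equivalents of triamterene, with DMSO vehicle as control.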
# [15] = qHTS assay to test for compound auto fluorescence at 460 nm (blue) in HepG2 cell free culture (AID 720685)
# In short: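 Compound (23 nL) or DMSO pinned into cell-free MEM with 10% FBS; blue fluorescence read at 405/460 nm excitation/emission, expressed as auto-fluorescence equivalency to triamterene.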
# [16] = target: Glucocorticoid receptor (Homo sapiens) (UniProt P04150); experiment: qHTS assay to identify small molecule agonists of the glucocorticoid receptor (GR) signaling pathway (AID 720691; active means well fitted activation curve with a large enough effect in the signal ratio in the repeat runs, not every such curve was filed as active; the % refers to the signal ratio)
# In short: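 Agonist mode in a HeLa line carrying a GRE-controlled beta-lactamase reporter. Compounds act for 18 h at 37 C before a 2 h room-temperature FRET substrate step and fluorescence reading.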
# [17] = target: Glucocorticoid receptor (Homo sapiens) (UniProt P04150); experiment: qHTS assay to identify small molecule antagonists of the glucocorticoid receptor (GR) signaling pathway (AID 720692; active means well fitted inhibition curve with a large enough effect in the signal ratio in the repeat runs, not every such curve was filed as active; the % refers to the signal ratio; further: potency means the concentration at half of the fitted maximal effect)
# In short: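 Cells plated, rested 4 h at 37 C/5% CO2; compounds in DMSO pin-transferred; dexamethasone added to 5 nM final; 18 h at 37 C; B/G FRET substrate added, 2 h room temperature; fluorescence measured.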
# [18] = target: Androgen receptor (Homo sapiens) (UniProt P10275); experiment: qHTS assay to identify small molecule agonists of the androgen receptor (AR) signaling pathway (AID 743036; active means well fitted activation curve with a large enough effect in the signal ratio in the repeat runs, with a control signal flat, not every such curve was filed as active; the % refers to the signal ratio)
# In short: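 Following a 4 h settling period, AR-UAS-bla HEK293 cells were dosed with compounds for 16 h at 37C. A 2 h room-temperature incubation with LiveBLAzer B/G FRET substrate preceded the fluorescence measurement.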
# Glucocorticoid receptor (Homo sapiens), sequence (P04150 whole entry, looked up): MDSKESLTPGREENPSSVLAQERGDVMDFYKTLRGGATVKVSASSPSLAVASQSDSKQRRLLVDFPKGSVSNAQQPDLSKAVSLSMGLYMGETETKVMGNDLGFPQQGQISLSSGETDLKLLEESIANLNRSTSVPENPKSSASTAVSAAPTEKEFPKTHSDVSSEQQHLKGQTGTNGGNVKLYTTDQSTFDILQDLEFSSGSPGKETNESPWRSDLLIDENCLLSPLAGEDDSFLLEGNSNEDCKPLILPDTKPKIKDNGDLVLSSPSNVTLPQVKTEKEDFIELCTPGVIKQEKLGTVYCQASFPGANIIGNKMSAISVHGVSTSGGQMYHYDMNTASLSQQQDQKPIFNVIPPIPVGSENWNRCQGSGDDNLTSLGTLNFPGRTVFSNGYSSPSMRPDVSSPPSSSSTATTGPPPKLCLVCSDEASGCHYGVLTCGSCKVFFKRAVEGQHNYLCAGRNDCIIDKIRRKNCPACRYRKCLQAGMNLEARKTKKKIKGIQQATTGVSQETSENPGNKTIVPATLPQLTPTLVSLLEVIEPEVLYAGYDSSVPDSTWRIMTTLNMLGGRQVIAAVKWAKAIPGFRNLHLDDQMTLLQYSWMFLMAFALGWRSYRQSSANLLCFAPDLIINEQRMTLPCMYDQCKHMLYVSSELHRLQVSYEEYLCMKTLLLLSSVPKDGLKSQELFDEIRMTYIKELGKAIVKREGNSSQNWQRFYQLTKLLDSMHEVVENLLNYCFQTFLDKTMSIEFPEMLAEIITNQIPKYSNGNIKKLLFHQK
# Androgen receptor (Homo sapiens), sequence (P10275 whole entry, looked up): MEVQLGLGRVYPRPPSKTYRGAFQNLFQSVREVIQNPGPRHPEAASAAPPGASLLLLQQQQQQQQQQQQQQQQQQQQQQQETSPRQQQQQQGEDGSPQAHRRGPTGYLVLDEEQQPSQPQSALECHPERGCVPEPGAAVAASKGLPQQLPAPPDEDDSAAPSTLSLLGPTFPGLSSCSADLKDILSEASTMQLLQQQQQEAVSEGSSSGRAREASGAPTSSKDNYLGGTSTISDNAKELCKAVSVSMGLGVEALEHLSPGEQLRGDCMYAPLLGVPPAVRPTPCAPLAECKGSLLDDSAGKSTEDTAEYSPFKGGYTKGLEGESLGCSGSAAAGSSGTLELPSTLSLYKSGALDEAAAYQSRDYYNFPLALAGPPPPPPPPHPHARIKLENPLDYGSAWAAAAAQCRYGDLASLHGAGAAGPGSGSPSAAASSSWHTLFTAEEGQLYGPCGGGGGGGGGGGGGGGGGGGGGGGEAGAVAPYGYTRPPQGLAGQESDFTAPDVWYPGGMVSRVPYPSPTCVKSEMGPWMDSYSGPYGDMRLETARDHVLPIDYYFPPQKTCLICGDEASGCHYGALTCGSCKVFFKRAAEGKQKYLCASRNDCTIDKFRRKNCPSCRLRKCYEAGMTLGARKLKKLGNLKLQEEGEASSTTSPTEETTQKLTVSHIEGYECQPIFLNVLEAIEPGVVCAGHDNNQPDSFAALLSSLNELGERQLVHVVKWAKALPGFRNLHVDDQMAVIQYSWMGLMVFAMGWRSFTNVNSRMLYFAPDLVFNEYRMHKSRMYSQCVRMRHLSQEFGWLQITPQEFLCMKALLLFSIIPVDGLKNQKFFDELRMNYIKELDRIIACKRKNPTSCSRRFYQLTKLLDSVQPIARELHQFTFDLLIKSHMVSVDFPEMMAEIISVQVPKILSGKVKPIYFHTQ
Compound,Potency [1],Potency [2],Potency [3],Potency [4],Potency [5],outcome [6],Potency [7],Potency [8],Potency [9],Potency [10],Potency [11],Potency [12],Potency [13],outcome [14],outcome [15],Potency [16],Potency [17],outcome [18]
CCCCCCCCCCCO,inactive,inactive,inactive,inactive,inactive,inactive,inactive,inactive and 48.6 µM (active),inactive and 54.5 µM (active),inactive and 61.1 µM (active),inactive,inactive,inactive and 30.6 µM (active),–,–,–,–,–
O=CCCCC=O,inactive,inactive,inactive,–,inactive,inactive,inactive,6.11 µM (active),2.17 µM (active),inactive and 2.73 µM (active),inactive,inactive,inactive,inactive,inactive,inactive,–,–
CCCCC(CC)COCC1CO1 (centres undefined),inactive,inactive,inactive,–,inactive,inactive,inactive,inactive,inactive,inactive,inactive,inactive,–,–,–,inactive,inactive,–
CC(C)Oc1ccc2c(=O)c(-c3ccccc3)coc2c1,inactive,inactive,inactive,inactive,inactive,inactive,inactive,6.68 µM (active),–,9.44 µM (active),inactive,inactive,–,–,inactive,inactive,–,–
c1ccc2sc(SSN3CCOCC3)nc2c1,inactive,inactive,inactive,–,inactive,inactive,inactive,2.43 µM (active),–,13.7 µM (active) and 2.17 µM (active),4.36 µM (active),–,15.3 µM (active) and 24.3 µM (active),inactive,–,–,–,–
CN(C)CCN(Cc1cccs1)c1ccccn1,inactive,inactive,inactive,inactive,inactive,inactive,inactive,29.8 µM (active) and inactive,–,inactive,inactive,inactive,inactive,–,inactive,inactive,inactive,–
CCCCCCCCCC(=O)OC,inactive,inactive,inactive,inactive,inactive,inactive,inactive,inactive,inactive,inactive,inactive,inactive,inactive,–,inactive,–,–,–
Cc1c(OCC(F)(F)F)ccnc1CS(=O)c1nc2ccccc2[nH]1 (centres undefined),–,inactive,inactive,–,inactive,inactive,inactive,inactive,inactive and 54.5 µM (active),–,inactive,inactive,inactive,–,inactive,inactive,inactive,–
COc1ccc(C(=O)CC(=O)c2ccc(C(C)(C)C)cc2)cc1,–,inactive,inactive,inactive,inactive,inactive,inactive,inactive,inactive,inactive,inactive,inactive,26.6 µM (active) and 65.8 µM (active),–,inactive,inactive,inactive,–
CC(C)=CCC/C(C)=C\CO,–,inactive,inactive,–,inactive,inactive,inactive,–,inactive and 61.1 µM (active),inactive,inactive,inactive,inactive,–,inactive,inactive,inactive,inactive
O=C(/C=C/C=C/c1ccc2c(c1)OCO2)N1CCCCC1,–,inactive,inactive,inactive,inactive,inactive,inactive,–,–,61.3 µM (active),inactive,inactive,inactive,inactive,inactive,–,–,–
O=C=Nc1ccc(Cc2ccc(N=C=O)cc2)cc1,–,inactive,inactive,inactive,inactive,inactive,inactive,21.3 µM (active) and inactive,–,inactive,–,inactive,inactive,inactive,–,inactive,inactive,–
OC1CCCCCCCCCCC1,–,inactive,inactive,–,inactive,inactive,inactive,inactive,inactive,inactive,inactive,inactive,inactive,inactive,inactive,inactive,inactive,–
Oc1ccc(O)cc1,–,inactive,inactive,inactive,inactive,inactive,–,23.7 µM (active) and 9.63 µM (active) and 61.1 µM (active),–,26.6 µM (active) and 13.6 µM (active) and 54.5 µM (active),inactive,inactive,26.6 µM (active) and 17.1 µM (active) and 34.4 µM (active),–,–,inactive,–,–
O=C(/C=C/c1ccccc1)OCc1ccccc1,–,inactive,inactive,inactive,inactive,inactive,inactive,inactive and 54.5 µM (active),inactive and 38.6 µM (active),inactive and 43.3 µM (active),inactive,inactive,inactive,–,inactive,inactive,inactive,–
COC(=O)C1=C(C)NC(C)=C(C(=O)OCCN(C)Cc2ccccc2)C1c1cccc([N+](=O)[O-])c1 (centres undefined),–,inactive,inactive,–,inactive,inactive,inactive,9.44 µM (active) and 19.2 µM (active),11.9 µM (active) and 21.6 µM (active),10.6 µM (active) and 19.2 µM (active),–,inactive,13.3 µM (active) and 19.2 µM (active),inactive,–,–,23.9 µM (active) and 43.4 µM (active),–
